Laboratory results taken from the OligoGym collection.

biological target: FLG; assay: pooled miR-30 sensor sort-seq; sequence = guide strand; conditions: shRNA
Further: reference of the scale not given here.

Sequence | sensor-assay potency score (higher = more potent)
TTGTTCTGCTTGCACTTCTGGA | -0.702
TAATCTGCACTACCATAGCTGC | -1.29
TAGACTCATAATATGCTTGAGC | -0.577

biological target: FLNC; assay: as above; conditions: shRNA

Sequence | sensor-assay potency score (higher = more potent)
TTGACGGTGAAGGTGTCGTTGT | -0.371
TTGAGGTCACAGGTGCTGCCGA | -0.595
TAGGACACAGTGTACGTGCCAT | -0.557
TAGCTGACAGCACATGAGCCAT | -1.71
TTTGATTTTGCTGAGGTCCAGC | 0.0406
TTGTCTGTCACATAGGTGTCTG | -0.552
TTGATGTCCACCTTGCTTGGGC | 0.144
TACTGCACTCGGTAGGTGCCGT | -0.627
TAGGTGACTTTGCATGTCCCGT | -0.929
TTGTCAGCAAACTTGATGTTGA | -0.54
TTGTCGGTGATGTTGGGCCGTG | -1.35
TTGAACTTGATGGAGACCTCAT | -0.144
TTGACTGCAGTCCACTGTGAAG | -1.44
TAGGAGACAGCATAGGTGCGAT | -0.825
TGAGCCATCACCATTGTCCTGG | 0.0505
TTGATGGTGATGGTGTACCGGC | -1.25
TTGGTGACAATAGTGAAGGTGG | 0.0613
TTACAGGTGATCTCTGCCTTGG | -0.839
TTGAGGTGCTCATTGCACCAGC | -0.419
TAGGCTGACACCAAGCCTGGGT | -0.0141
TAGAGCTTCAGGTCTCCCTTGC | 0.291
TGAACTCTGATGACACACCGGT | 0.0555
TTCAGTGACACGTCCGTGGAGG | -0.25
TTGAGGTTGAGGTCACAGGTGC | -0.307
